Max response, Potency and outcome data for eleven compounds are collected here from PubChem BioAssay (NCATS).

Assay [1] has as its system HaCat. The assay is described as follows: Cytotoxic Profiling of Annotated Libraries Using Quantitative High-Throughput Screening (AID 1296008). Further: nearly all actives have a fitted effect of over 60% in size. Particulars: Five cell lines viability, CellTiter-Glo ATP luminescence, 48-72 h; max response: hits give low values. The procedure, abridged: (§1)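 Cells exposed to compounds for 48 or 72 hr at 37 degrees Celsius. Viability read as ATP-coupled luminescence with CellTiter-Glo after 10 min at room temperature.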
In general terms: ATP-based viability assays read luminescence as a measure of living cells.

The test system of another assay is KB-3-1. The assay is described as above. Particulars: Five cell lines viability, CellTiter-Glo ATP luminescence, 48-72 h; max response: hits give low values. In outline:
as §1

Assay [2] deals with NIH3T3. Described as above. To be noted: Five cell lines viability, CellTiter-Glo ATP luminescence, 48-72 h; max response: hits give low values. The procedure, abridged: as §1
The test system of another assay is MCC-13. The assay is described as follows: qHTS assay to identify novel small-molecules to repurpose for Merkel cell carcinoma treatment (AID 1296009). Further: nearly all actives have a fitted effect of over 60% in size. Particulars: MCC and control cell lines, CellTiter-Glo viability, 72 h; series mostly up to 46 µM. In outline:
(§2)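 Dose-response viability screen; 72 hr exposure at 37 degree celsius; CellTiter-Glo added, 10 min room temperature, luminescence read; RLUs scaled between no-cell and DMSO wells.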
(In qHTS, concentration-response curves come from the screen itself.)

For a further assay, the system named is MCC-26. The description is as above. To be noted: MCC and control cell lines, CellTiter-Glo viability, 72 h; series mostly up to 46 µM. In outline: as §2
Another assay concerns MKL-1. The description is as above. To be noted: MCC and control cell lines, CellTiter-Glo viability, 72 h; series mostly up to 46 µM. In outline:
as §2

In a further assay the test system is MKL-2. The description is as above. Particulars: MCC and control cell lines, CellTiter-Glo viability, 72 h; series mostly up to 46 µM. In outline: as §2
The subject of a further assay is UISO. The assay is described as above. Particulars: MCC and control cell lines, CellTiter-Glo viability, 72 h; series mostly up to 46 µM. In outline: as §2
A further assay relates to WaGa. The assay is described as above. Particulars: MCC and control cell lines, CellTiter-Glo viability, 72 h; series mostly up to 46 µM. The procedure, abridged:
as §2

In another assay the test system is C33A. The assay is described as follows: Primary qHTS to identify gynecologic anti-cancer compounds using libraries of approved drugs and bioactive compounds (AID 1345084). Further: nearly all actives have a fitted effect of over 55% in size. Particulars: Gynecologic cancer cell panel viability, ATPlite luminescence, 48 h; series mostly up to 57.5 µM. In outline:
(§3)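 Cells, 1,000 per well, plated 16 h, then exposed 48 h at 37 C to compounds. Viability by ATPlite luminescence after 15 min at room temperature.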

The next assay deals with CAOV3. Described as above. Particulars: Gynecologic cancer cell panel viability, ATPlite luminescence, 48 h; series mostly up to 57.5 µM. In outline: as §3
For the next assay, the system named is CASKI. The assay is described as above. Particulars: Gynecologic cancer cell panel viability, ATPlite luminescence, 48 h; series mostly up to 57.5 µM. In outline:
as §3

The subject of the next assay is Es-2. Described as above. Particulars: Gynecologic cancer cell panel viability, ATPlite luminescence, 48 h; series mostly up to 57.5 µM. In outline:
as §3

A further assay relates to HeLa. The description is as above. Particulars: Gynecologic cancer cell panel viability, ATPlite luminescence, 48 h; series mostly up to 57.5 µM. In outline: as §3
The subject of assay [3] is Hek293T. The assay is described as above. Particulars: Gynecologic cancer cell panel viability, ATPlite luminescence, 48 h, control line for the selectivity index; series mostly up to 57.5 µM. The procedure, abridged:
as §3

In another assay the test system is JEG-3. The assay is described as above. Particulars: Gynecologic cancer cell panel viability, ATPlite luminescence, 48 h; series mostly up to 57.5 µM. The procedure, abridged:
as §3

The next assay relates to OV90. The assay is described as above. To be noted: Gynecologic cancer cell panel viability, ATPlite luminescence, 48 h; series mostly up to 57.5 µM. The procedure, abridged: as §3
The test system of assay [4] is HACAT. The assay is described as follows: qHTS assay to identify novel small-molecules to repurpose for Merkel cell carcinoma treatment (AID 1296009). Further: nearly all actives have a fitted effect of over 60% in size. To be noted: MCC and control cell lines, CellTiter-Glo viability, 72 h; at 44.8 µM (top of the series) unless noted. The procedure, abridged:
as §2

For assay [5], the system named is HEK293T. Described as above. Particulars: MCC and control cell lines, CellTiter-Glo viability, 72 h; at 44.8 µM (top of the series) unless noted. The procedure, abridged:
as §2

The test system of assay [6] is NIH3T3. The description is as above. Particulars: MCC and control cell lines, CellTiter-Glo viability, 72 h; at 44.8 µM (top of the series) unless noted. In outline:
as §2

“And” between values parts separate entries of the source, which are not always exact repeats. Identical values can stand only once. Results filed as inconclusive are left out. Values without a mark were called inactive. The source made the active and inactive calls. The call rests on the fitted dose curve; in most records, active means well fitted curve in the direction sought with a large enough effect; inconclusive means small, poorly fitted or top-dose-only effect, or another doubt; inactive means no such curve, though single readings can be large; an effect the other way counts as inactive or inconclusive.
On the % scale 0 is the no-effect control and ±100 the full control effect; potency means the concentration at half of the fitted maximal effect.

As for `OC(CCCN1CCCCC1)(c1ccccc1)c1ccccc1`, the max response is -16% in the assay with HaCat [1], -5.63% in the assay with KB-3-1 and -14.5% with NIH3T3 [2]. Moreover, the Potency result with MCC-13, in the assay on MCC-26, with MKL-1, in the assay on MKL-2, in the assay on UISO and in the assay on WaGa was “inactive” in each case. Moreover, the Potency entry with C33A, in the assay on CAOV3, with CASKI, in the assay on Es-2, in the assay with HeLa and with Hek293T [3] was “inactive” in each case. Further, the Potency result in the assay with JEG-3 was “inactive”.
Consider `CCCCC/C=C\C/C=C\CCCCCCCC(=O)NC(C)c1ccccc1` (stereo not drawn), for which the max response was -11.3% in the assay with HaCat [1], -8.18% in the assay on KB-3-1 and -26.3% with NIH3T3 [2]. Moreover, the Potency entry in the assay on MCC-13, with MCC-26, in the assay on MKL-1, with UISO, with WaGa and in the assay with C33A was “inactive” each time. The Potency result in the assay on CAOV3, in the assay with CASKI, in the assay on Es-2, in the assay with HeLa, with Hek293T [3] and in the assay with JEG-3 was “inactive” in each case.
As to `N#C/C(=C1/SC[C@@H](c2ccc(Cl)cc2Cl)S1)n1ccnc1`, the max response in the assay with HaCat [1] is -0.746%; in the assay on KB-3-1, -3.46% and -14.6% and -17.3%; with NIH3T3 [2] it was -5.57%. Besides, the Potency entry with MCC-26, with C33A, with CAOV3, in the assay with CASKI, with Es-2 and in the assay on HeLa was “inactive” in each case. Moreover, the Potency entry with Hek293T [3] and with JEG-3 was “inactive” each time.
For the compound `CN(CC1(C)CCCO1)S(=O)(=O)c1ccc(Cl)c(S(N)(=O)=O)c1` (stereo not drawn), the max response in the assay on HaCat [1] is -20.1%. For the same compound, the call with KB-3-1 was inactive. The Potency result with MCC-13, in the assay with MCC-26, in the assay on MKL-1, with MKL-2, in the assay on UISO and in the assay with WaGa was “inactive” throughout. In addition, the Potency entry in the assay with C33A, in the assay with CAOV3, with CASKI, in the assay on Es-2, in the assay on HeLa and with Hek293T [3] was “inactive” in each case. Also, the Potency result with JEG-3 and with OV90 was “inactive” throughout.
Regarding `COC(=O)C1=CO[C@@H](O)[C@@H]2C(CO)=CC[C@H]12`, the max response with HaCat [1] was -1.37%; in the assay with KB-3-1, -12.1%; in the assay on NIH3T3 [2], -14.6%. The Potency result in the assay with C33A, with CASKI, with Es-2, in the assay on HeLa, with Hek293T [3] and in the assay with JEG-3 was “inactive” throughout. Further, the Potency entry in the assay on OV90 is “inactive”.
In the case of `CCCN(CCC)C(=O)C(CCC(=O)OCCCN1CCN(CCOC(=O)Cc2c(C)n(C(=O)c3ccc(Cl)cc3)c3ccc(OC)cc23)CC1)NC(=O)c1ccccc1` (stereo not drawn), the max response was -0.687% in the assay on HaCat [1], -0.886% in the assay on KB-3-1 and 1.41% with NIH3T3 [2]. In addition, the Potency entry with MCC-13, in the assay with MCC-26, in the assay on MKL-1, with UISO, in the assay with C33A and with CAOV3 was “inactive” each time. Moreover, the Potency entry in the assay with CASKI, in the assay on Es-2, in the assay with HeLa, with Hek293T [3], in the assay with JEG-3 and in the assay on OV90 was “inactive” each time.
With `CCN(CC)CC(=O)Oc1ccc(NC(C)=O)cc1`, the call with HaCat [1], in the assay with NIH3T3 [2], with HACAT [4], in the assay with HEK293T [5] and in the assay with NIH3T3 [6] was inactive. For the same compound, the Potency entry in the assay with MCC-13, in the assay on MCC-26, with MKL-1, with MKL-2, with UISO and in the assay with WaGa was “inactive” each time. Besides, the Potency result in the assay with C33A, with CAOV3, in the assay on CASKI, in the assay with Es-2, with HeLa and with Hek293T [3] was “inactive” each time. The Potency result in the assay with JEG-3 and with OV90 was “inactive” throughout.
`CCCCCCCCCCCCCCCC[n+]1ccccc1`: the Potency was 5.96 µM (active) in the assay on HaCat [1]; 14.6 µM (active) in the assay on KB-3-1; 16.8 µM (active) with NIH3T3 [2]; 11.9 µM (active) in the assay on MCC-13; 0.841 µM (active) in the assay on MKL-1; 0.422 µM (active) with MKL-2. Besides, the Potency was 1.68 µM (active) in the assay with UISO; 2.11 µM (active) in the assay with WaGa; 17.8 µM (active) in the assay on C33A; 7.94 µM (active) with CASKI; 17.8 µM (active) in the assay on Es-2; 8.91 µM (active) in the assay on Hek293T [3]. The Potency with OV90 was 31.6 µM (active).
On to `CC(=O)c1ccc(O)c(C(N)=O)c1`, for which the call with HaCat [1], in the assay on NIH3T3 [2], in the assay on HACAT [4], with HEK293T [5] and with NIH3T3 [6] was inactive. Besides, the Potency result with MCC-13, in the assay on MCC-26, in the assay on MKL-1, with MKL-2, in the assay on UISO and in the assay with WaGa was “inactive” throughout. For the same compound, the Potency result in the assay on C33A, in the assay with CAOV3, with CASKI, with Es-2, in the assay with HeLa and with Hek293T [3] was “inactive” each time. In addition, the Potency entry in the assay on JEG-3 and in the assay on OV90 was “inactive” in each case.
`CN1N=C(C(N)=O)CCC1=O`: the result in the assay with HaCat [1], in the assay with NIH3T3 [2], in the assay with HACAT [4], with HEK293T [5] and in the assay on NIH3T3 [6] was inactive. The Potency entry in the assay with MCC-13, in the assay with MCC-26, in the assay on MKL-1, with MKL-2, with UISO and in the assay with WaGa was “inactive” each time. The Potency entry in the assay with C33A, with CAOV3, in the assay on CASKI, in the assay on Es-2, with HeLa and in the assay with Hek293T [3] was “inactive” in each case. The Potency entry with JEG-3 and with OV90 was “inactive” in each case.
As to `C[N+](C)(CCOc1ccccc1)Cc1cccs1`, the max response was 2.51% with HaCat [1], -7.87% in the assay on KB-3-1 and -2.33% in the assay on NIH3T3 [2]. The Potency result in the assay with MCC-13, with MCC-26, in the assay on MKL-1, in the assay on MKL-2, with UISO and with C33A was “inactive” throughout. For the same compound, the Potency entry in the assay with CASKI, in the assay on Es-2, in the assay with HeLa, in the assay with Hek293T [3], in the assay on JEG-3 and with OV90 was “inactive” throughout.
